Test results published in ChEMBL document CHEMBL1961873, “Compounds: GSK PKIS; Assays: Nanosyn kinase panel” (2012).

tested on: T1, Receptor-type tyrosine-protein kinase FLT3 (Homo sapiens), P36888 [D835Y]; conditions: at 1 µM
T1 sequence (whole entry): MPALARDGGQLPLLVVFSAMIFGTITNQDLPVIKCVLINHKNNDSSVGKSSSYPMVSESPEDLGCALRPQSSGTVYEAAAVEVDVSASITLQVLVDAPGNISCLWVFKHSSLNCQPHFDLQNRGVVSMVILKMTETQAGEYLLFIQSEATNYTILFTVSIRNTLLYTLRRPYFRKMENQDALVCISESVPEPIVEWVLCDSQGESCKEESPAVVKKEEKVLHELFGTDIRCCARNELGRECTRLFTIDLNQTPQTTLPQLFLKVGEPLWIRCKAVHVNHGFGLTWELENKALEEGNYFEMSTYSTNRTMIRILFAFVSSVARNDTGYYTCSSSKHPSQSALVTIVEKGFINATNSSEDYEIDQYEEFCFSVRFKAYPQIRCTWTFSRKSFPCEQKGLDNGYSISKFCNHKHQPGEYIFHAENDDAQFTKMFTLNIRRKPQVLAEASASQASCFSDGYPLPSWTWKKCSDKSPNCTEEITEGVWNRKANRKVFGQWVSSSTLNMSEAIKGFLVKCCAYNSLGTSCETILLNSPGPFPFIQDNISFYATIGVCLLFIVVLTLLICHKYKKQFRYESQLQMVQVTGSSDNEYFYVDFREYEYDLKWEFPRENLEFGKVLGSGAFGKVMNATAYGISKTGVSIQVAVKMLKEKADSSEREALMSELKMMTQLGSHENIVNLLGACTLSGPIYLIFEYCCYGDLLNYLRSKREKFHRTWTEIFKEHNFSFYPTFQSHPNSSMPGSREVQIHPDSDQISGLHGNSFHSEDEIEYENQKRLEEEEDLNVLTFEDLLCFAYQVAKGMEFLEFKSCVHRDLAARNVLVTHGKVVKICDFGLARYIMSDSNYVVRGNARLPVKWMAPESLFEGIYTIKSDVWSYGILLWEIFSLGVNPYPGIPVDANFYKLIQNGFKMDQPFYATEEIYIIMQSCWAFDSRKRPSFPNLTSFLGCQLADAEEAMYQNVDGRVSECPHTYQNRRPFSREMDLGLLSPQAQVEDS

| Compound | inhibition [%] |
| --- | --- |
| NC(=O)c1ccc(Oc2nccc(-c3c(-c4ccc(F)cc4)ncn3C3CCNCC3)n2)cc1 | 1.08 |
| COc1ccc(-c2ccc3c(NC(=O)C4CC4)n[nH]c3n2)cc1 | 5.49 |
| Cc1ccc(C(=O)NC2CCC2)cc1-c1ccc(C(=O)NCC2CC2)cc1 | 8.02 |
| CN(c1ccc(NC(=O)Nc2c(Cl)cccc2Cl)cc1)c1ccnc(Nc2cccc(CS(C)(=O)=O)c2)n1 | 28.8 |
| O=C(Nc1ccc(Oc2ccc3[nH]c(NC(=O)c4ccccc4)nc3c2)cc1)Nc1cc(C(F)(F)F)ccc1F | 14 |
| Clc1ccc(CNc2nccc(-c3cnn4ncccc34)n2)cc1 | 2.01 |
| NC(=O)c1cc(-c2ccc(F)cc2)cc(-c2ccncc2)c1N | -3.97 |
| NS(=O)(=O)c1ccc(Nc2cc(-c3ccc(O)c(F)c3)n[nH]2)cc1 | 34.1 |
| CCc1nccc2c1nc(-c1nonc1N)n2CC | -1.94 |
| Fc1ccc(-c2ncn(C3CCNCC3)c2-c2ccnc(Oc3ccc4c(c3)OCO4)n2)cc1 | -0.75 |
| CS(=O)(=O)CCNCc1cc(-c2cc3c(Nc4ccc(OCc5cccc(F)c5)c(Cl)c4)ncnc3s2)cs1 | 5.05 |
| CCc1cccc(CC)c1/C=C/c1cncc(C(=O)NC)c1 | 4.06 |
| COc1ccc(C2=C(N3CCc4ccccc43)C(=O)NC2=O)cc1 | 3.5 |
| COc1cccc(/C=N/Nc2ncnc3c2cnn3-c2cccc(OC)c2)c1 | 7.24 |
| N#Cc1ccc(Oc2nccc(-c3c(-c4ccc(F)cc4)ncn3C3CCNCC3)n2)cc1 | 4.07 |
| O=C(Nc1n[nH]c2cc(-c3ccccc3)ccc12)C1CC1 | 4.54 |
| FC(F)(F)c1cccc(Nc2nccc(-c3cnn4nc(-c5ccccc5)ccc34)n2)c1 | 26.7 |

| Compound | inhibition [%] |
| --- | --- |
| COC(=O)Nc1nc2ccc(Sc3ccc(NC(=O)Nc4cc(C(F)(F)F)ccc4F)cc3)cc2[nH]1 | 6.34 |
| NC(=O)c1cc(-c2ccncc2)cc(-c2ccccc2)c1N | 2.51 |
| Fc1ccc(-c2ncn(CCCN3CCOCC3)c2-c2ccncc2)cc1 | 0.03 |
| O=C1Nc2ccccc2/C1=C/Nc1ccc(-n2cncn2)cc1 | 45.8 |
| CS(=O)(=O)CCNCc1ccc(-c2ccc3ncnc(Nc4ccc(OCc5ccccc5)c(Br)c4)c3c2)o1 | -0.11 |
| O=C(Nc1n[nH]c2nc(-c3ccc(O)cc3)c(Br)cc12)C1CC1 | 27.1 |
| CCN(CC)Cc1ccc(Nc2nccc(-c3cnn4ncccc34)n2)cc1 | 17.1 |
| COc1cc2ncn(-c3cc(OCc4ccccc4C(F)(F)F)c(C(C)=O)s3)c2cc1OC | 2.27 |
| O=C(Nc1n[nH]c2nc(-c3ccco3)ccc12)C1CC1 | 3.83 |
| Nc1nccc(-c2c(-c3ccc(F)cc3)ncn2C2CCC(O)CC2)n1 (stereo not drawn) | 0.98 |
| C/C(Nc1ccc(S(N)(=O)=O)cc1)=C1/C(=O)Nc2ccccc21 | 46.8 |
| O=C1NC(=O)C(c2cccc(Cl)c2)=C1Nc1ccc(Cl)c(C(=O)O)c1 | -3.79 |
| O=C(Nc1n[nH]c2cc(-c3cc(F)ccc3F)ccc12)C1CC1 | -2.14 |
| COc1ccc2cc(-c3c(-c4ccncc4)nc(-c4ccc(S(C)(=O)=O)cc4C)n3C)ccc2c1 | -2.55 |
| Fc1ccc(-c2ncn(C3CCNCC3)c2-c2ccnc(Oc3ccc(F)c(F)c3)n2)cc1 | -6.12 |
| CCc1ccc(Oc2nccc(-c3c(-c4ccc(F)cc4)ncn3C3CCNCC3)n2)cc1 | 7.51 |
| CCC(=O)Nc1ccc(C)c(-c2ccc(C(=O)NCC3CC3)cc2)c1 | 3.02 |

biological target: Vascular endothelial growth factor receptor 3 (Homo sapiens) (UniProt P35916); conditions: at 0.1 µM
Sequence (P35916 whole entry): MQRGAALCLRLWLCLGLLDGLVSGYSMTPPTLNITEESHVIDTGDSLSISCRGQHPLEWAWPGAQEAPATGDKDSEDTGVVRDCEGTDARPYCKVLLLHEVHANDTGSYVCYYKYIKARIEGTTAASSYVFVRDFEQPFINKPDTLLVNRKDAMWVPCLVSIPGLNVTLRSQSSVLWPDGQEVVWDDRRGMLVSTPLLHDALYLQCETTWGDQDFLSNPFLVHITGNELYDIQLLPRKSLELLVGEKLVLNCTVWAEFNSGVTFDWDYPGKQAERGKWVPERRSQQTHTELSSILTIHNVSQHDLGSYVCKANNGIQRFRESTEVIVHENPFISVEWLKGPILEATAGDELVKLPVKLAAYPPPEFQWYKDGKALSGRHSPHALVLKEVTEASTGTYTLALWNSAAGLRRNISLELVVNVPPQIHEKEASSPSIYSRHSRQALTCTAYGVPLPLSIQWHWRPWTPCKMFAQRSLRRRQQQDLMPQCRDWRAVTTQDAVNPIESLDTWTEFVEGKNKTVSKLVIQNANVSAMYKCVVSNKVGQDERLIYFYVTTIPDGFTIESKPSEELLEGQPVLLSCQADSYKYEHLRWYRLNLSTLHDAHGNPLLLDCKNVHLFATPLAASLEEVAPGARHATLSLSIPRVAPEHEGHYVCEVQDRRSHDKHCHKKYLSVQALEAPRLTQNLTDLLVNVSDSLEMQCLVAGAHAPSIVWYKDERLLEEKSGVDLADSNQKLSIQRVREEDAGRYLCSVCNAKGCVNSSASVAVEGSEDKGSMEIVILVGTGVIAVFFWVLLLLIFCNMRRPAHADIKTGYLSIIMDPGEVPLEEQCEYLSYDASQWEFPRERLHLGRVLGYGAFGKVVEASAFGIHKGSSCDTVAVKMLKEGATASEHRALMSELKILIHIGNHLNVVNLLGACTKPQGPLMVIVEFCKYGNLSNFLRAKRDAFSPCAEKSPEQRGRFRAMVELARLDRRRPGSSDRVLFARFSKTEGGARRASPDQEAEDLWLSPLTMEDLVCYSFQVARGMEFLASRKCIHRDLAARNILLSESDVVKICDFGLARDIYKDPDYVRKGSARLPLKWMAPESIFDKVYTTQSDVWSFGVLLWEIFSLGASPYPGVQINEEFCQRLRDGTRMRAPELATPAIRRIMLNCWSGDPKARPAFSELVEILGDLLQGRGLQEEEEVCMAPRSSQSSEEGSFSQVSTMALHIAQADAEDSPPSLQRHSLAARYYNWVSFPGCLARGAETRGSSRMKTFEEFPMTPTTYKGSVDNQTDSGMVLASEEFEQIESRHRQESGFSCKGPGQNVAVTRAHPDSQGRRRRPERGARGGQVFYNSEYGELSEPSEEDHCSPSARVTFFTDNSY

| Compound | inhibition [%] |
| --- | --- |
| NC(=O)c1ccc(Oc2nccc(-c3c(-c4ccc(F)cc4)ncn3C3CCNCC3)n2)cc1 | 7.32 |
| COc1ccc(-c2ccc3c(NC(=O)C4CC4)n[nH]c3n2)cc1 | 1.77 |
| Cc1ccc(C(=O)NC2CCC2)cc1-c1ccc(C(=O)NCC2CC2)cc1 | 1.24 |
| CN(c1ccc(NC(=O)Nc2c(Cl)cccc2Cl)cc1)c1ccnc(Nc2cccc(CS(C)(=O)=O)c2)n1 | 23 |
| O=C(Nc1ccc(Oc2ccc3[nH]c(NC(=O)c4ccccc4)nc3c2)cc1)Nc1cc(C(F)(F)F)ccc1F | 14.1 |
| Clc1ccc(CNc2nccc(-c3cnn4ncccc34)n2)cc1 | -1.51 |
| NC(=O)c1cc(-c2ccc(F)cc2)cc(-c2ccncc2)c1N | -0.28 |
| NS(=O)(=O)c1ccc(Nc2cc(-c3ccc(O)c(F)c3)n[nH]2)cc1 | 0.48 |
| CCc1nccc2c1nc(-c1nonc1N)n2CC | -0.59 |
| Fc1ccc(-c2ncn(C3CCNCC3)c2-c2ccnc(Oc3ccc4c(c3)OCO4)n2)cc1 | 3.31 |
| CS(=O)(=O)CCNCc1cc(-c2cc3c(Nc4ccc(OCc5cccc(F)c5)c(Cl)c4)ncnc3s2)cs1 | 1.58 |
| CCc1cccc(CC)c1/C=C/c1cncc(C(=O)NC)c1 | 1.11 |
| COc1ccc(C2=C(N3CCc4ccccc43)C(=O)NC2=O)cc1 | 1.33 |
| COc1cccc(/C=N/Nc2ncnc3c2cnn3-c2cccc(OC)c2)c1 | 1.81 |
| N#Cc1ccc(Oc2nccc(-c3c(-c4ccc(F)cc4)ncn3C3CCNCC3)n2)cc1 | -3.29 |
| O=C(Nc1n[nH]c2cc(-c3ccccc3)ccc12)C1CC1 | 16.2 |
| FC(F)(F)c1cccc(Nc2nccc(-c3cnn4nc(-c5ccccc5)ccc34)n2)c1 | -0.18 |

| Compound | inhibition [%] |
| --- | --- |
| COC(=O)Nc1nc2ccc(Sc3ccc(NC(=O)Nc4cc(C(F)(F)F)ccc4F)cc3)cc2[nH]1 | 14.8 |
| NC(=O)c1cc(-c2ccncc2)cc(-c2ccccc2)c1N | 2.14 |
| Fc1ccc(-c2ncn(CCCN3CCOCC3)c2-c2ccncc2)cc1 | 0.07 |
| O=C1Nc2ccccc2/C1=C/Nc1ccc(-n2cncn2)cc1 | 16.8 |
| CS(=O)(=O)CCNCc1ccc(-c2ccc3ncnc(Nc4ccc(OCc5ccccc5)c(Br)c4)c3c2)o1 | -7.55 |
| O=C(Nc1n[nH]c2nc(-c3ccc(O)cc3)c(Br)cc12)C1CC1 | 18.3 |
| CCN(CC)Cc1ccc(Nc2nccc(-c3cnn4ncccc34)n2)cc1 | -5.53 |
| COc1cc2ncn(-c3cc(OCc4ccccc4C(F)(F)F)c(C(C)=O)s3)c2cc1OC | 3.53 |
| O=C(Nc1n[nH]c2nc(-c3ccco3)ccc12)C1CC1 | -1.89 |
| Nc1nccc(-c2c(-c3ccc(F)cc3)ncn2C2CCC(O)CC2)n1 (stereo not drawn) | 1.39 |
| C/C(Nc1ccc(S(N)(=O)=O)cc1)=C1/C(=O)Nc2ccccc21 | 7.83 |
| O=C1NC(=O)C(c2cccc(Cl)c2)=C1Nc1ccc(Cl)c(C(=O)O)c1 | 3.32 |
| O=C(Nc1n[nH]c2cc(-c3cc(F)ccc3F)ccc12)C1CC1 | 0.33 |
| COc1ccc2cc(-c3c(-c4ccncc4)nc(-c4ccc(S(C)(=O)=O)cc4C)n3C)ccc2c1 | 4.4 |
| Fc1ccc(-c2ncn(C3CCNCC3)c2-c2ccnc(Oc3ccc(F)c(F)c3)n2)cc1 | -4.95 |
| CCc1ccc(Oc2nccc(-c3c(-c4ccc(F)cc4)ncn3C3CCNCC3)n2)cc1 | 6.35 |
| CCC(=O)Nc1ccc(C)c(-c2ccc(C(=O)NCC3CC3)cc2)c1 | 3.63 |
